Results taken from the supplement of paper PMC10849652.
About 8,800 targets were measured; listed, in parts, are those with a hit and a random draw of the rest. About 0.5% of all pairs of compound and target were hits.

Each target was assayed with C1=CC=C2C(=C1)C3=NNC4=CC=CC(=C43)C2=O (assay: log2 fold change, soluble protein after heating vs DMSO (PISA); higher = thermal stabilisation; K562 lysate, 10 uM; active = over 0.2 and 3.5 SD of the protein, either way, in both replicates (recomputed)).
Procedure, shortened: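 Soluble protein was defined as the supernatant remaining after 21,000xg for 90 min, following pooling of heated aliquots and adjustment to 0.5% NP-40 at 4°C. Before that, crude K562 extract at 1 mg/mL protein in PBS pH 7.4 with 1 mM MgCl2 was treated with 10 μM compound for 30 min and heated for 3 min across 48°C-58°C. Quantification used TMTpro 16plex LC-MS/MS with channel sums equalised, and values are log-two fold changes in thermal stability relative to solvent controls from duplicates.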

Chain of UniProt Q86UV5 (Q86UV5 whole entry, looked up): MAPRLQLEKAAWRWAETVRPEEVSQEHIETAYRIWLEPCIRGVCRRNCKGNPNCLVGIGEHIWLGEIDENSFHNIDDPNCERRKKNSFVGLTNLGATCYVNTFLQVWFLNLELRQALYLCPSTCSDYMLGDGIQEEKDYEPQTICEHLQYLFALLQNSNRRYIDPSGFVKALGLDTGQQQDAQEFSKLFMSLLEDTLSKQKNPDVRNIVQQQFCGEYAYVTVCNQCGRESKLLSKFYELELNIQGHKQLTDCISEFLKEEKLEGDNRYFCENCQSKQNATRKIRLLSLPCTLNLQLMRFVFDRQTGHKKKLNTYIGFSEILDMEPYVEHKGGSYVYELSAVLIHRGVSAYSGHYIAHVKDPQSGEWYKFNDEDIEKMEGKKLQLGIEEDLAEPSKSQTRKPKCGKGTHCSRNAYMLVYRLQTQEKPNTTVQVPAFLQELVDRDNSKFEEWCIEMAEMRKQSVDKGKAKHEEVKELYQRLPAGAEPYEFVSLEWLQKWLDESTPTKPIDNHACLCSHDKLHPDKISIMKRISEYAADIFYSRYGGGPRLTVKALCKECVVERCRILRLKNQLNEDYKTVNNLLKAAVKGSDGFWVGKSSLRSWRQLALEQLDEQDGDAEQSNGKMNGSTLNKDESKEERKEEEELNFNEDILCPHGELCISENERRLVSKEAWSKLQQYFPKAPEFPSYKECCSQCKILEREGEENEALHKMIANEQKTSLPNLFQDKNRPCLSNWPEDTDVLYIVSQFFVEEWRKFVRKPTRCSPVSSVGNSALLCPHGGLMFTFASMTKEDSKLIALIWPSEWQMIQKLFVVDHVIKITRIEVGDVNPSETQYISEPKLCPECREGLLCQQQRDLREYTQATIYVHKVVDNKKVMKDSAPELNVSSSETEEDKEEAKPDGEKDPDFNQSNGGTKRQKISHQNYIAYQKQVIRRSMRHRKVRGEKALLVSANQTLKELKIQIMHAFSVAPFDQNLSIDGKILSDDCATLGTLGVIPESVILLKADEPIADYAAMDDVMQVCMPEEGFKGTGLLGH
Chain of UniProt Q8NI36 (Q8NI36 whole entry, looked up): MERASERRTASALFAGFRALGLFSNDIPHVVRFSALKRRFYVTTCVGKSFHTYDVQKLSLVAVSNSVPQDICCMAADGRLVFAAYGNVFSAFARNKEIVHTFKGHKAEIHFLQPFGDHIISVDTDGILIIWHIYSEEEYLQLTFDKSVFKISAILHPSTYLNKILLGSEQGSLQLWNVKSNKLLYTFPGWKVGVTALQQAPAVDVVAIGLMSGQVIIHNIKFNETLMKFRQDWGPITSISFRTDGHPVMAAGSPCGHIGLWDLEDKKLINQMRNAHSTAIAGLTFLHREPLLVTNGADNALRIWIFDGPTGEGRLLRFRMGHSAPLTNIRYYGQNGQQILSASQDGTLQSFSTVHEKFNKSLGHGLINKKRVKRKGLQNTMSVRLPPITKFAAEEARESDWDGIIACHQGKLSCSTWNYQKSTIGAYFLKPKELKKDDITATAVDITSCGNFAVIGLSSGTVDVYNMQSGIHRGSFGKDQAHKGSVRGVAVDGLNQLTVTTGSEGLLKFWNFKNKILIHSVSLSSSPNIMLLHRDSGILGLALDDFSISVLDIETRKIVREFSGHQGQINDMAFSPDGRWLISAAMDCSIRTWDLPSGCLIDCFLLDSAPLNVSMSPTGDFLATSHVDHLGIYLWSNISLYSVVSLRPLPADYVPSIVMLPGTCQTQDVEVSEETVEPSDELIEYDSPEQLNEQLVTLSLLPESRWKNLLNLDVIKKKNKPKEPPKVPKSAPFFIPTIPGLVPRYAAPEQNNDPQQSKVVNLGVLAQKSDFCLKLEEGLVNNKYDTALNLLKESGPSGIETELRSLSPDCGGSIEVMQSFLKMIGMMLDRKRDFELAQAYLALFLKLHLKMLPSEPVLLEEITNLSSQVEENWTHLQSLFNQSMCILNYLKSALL
Chain of UniProt Q5VUA4 (Q5VUA4 whole entry, looked up): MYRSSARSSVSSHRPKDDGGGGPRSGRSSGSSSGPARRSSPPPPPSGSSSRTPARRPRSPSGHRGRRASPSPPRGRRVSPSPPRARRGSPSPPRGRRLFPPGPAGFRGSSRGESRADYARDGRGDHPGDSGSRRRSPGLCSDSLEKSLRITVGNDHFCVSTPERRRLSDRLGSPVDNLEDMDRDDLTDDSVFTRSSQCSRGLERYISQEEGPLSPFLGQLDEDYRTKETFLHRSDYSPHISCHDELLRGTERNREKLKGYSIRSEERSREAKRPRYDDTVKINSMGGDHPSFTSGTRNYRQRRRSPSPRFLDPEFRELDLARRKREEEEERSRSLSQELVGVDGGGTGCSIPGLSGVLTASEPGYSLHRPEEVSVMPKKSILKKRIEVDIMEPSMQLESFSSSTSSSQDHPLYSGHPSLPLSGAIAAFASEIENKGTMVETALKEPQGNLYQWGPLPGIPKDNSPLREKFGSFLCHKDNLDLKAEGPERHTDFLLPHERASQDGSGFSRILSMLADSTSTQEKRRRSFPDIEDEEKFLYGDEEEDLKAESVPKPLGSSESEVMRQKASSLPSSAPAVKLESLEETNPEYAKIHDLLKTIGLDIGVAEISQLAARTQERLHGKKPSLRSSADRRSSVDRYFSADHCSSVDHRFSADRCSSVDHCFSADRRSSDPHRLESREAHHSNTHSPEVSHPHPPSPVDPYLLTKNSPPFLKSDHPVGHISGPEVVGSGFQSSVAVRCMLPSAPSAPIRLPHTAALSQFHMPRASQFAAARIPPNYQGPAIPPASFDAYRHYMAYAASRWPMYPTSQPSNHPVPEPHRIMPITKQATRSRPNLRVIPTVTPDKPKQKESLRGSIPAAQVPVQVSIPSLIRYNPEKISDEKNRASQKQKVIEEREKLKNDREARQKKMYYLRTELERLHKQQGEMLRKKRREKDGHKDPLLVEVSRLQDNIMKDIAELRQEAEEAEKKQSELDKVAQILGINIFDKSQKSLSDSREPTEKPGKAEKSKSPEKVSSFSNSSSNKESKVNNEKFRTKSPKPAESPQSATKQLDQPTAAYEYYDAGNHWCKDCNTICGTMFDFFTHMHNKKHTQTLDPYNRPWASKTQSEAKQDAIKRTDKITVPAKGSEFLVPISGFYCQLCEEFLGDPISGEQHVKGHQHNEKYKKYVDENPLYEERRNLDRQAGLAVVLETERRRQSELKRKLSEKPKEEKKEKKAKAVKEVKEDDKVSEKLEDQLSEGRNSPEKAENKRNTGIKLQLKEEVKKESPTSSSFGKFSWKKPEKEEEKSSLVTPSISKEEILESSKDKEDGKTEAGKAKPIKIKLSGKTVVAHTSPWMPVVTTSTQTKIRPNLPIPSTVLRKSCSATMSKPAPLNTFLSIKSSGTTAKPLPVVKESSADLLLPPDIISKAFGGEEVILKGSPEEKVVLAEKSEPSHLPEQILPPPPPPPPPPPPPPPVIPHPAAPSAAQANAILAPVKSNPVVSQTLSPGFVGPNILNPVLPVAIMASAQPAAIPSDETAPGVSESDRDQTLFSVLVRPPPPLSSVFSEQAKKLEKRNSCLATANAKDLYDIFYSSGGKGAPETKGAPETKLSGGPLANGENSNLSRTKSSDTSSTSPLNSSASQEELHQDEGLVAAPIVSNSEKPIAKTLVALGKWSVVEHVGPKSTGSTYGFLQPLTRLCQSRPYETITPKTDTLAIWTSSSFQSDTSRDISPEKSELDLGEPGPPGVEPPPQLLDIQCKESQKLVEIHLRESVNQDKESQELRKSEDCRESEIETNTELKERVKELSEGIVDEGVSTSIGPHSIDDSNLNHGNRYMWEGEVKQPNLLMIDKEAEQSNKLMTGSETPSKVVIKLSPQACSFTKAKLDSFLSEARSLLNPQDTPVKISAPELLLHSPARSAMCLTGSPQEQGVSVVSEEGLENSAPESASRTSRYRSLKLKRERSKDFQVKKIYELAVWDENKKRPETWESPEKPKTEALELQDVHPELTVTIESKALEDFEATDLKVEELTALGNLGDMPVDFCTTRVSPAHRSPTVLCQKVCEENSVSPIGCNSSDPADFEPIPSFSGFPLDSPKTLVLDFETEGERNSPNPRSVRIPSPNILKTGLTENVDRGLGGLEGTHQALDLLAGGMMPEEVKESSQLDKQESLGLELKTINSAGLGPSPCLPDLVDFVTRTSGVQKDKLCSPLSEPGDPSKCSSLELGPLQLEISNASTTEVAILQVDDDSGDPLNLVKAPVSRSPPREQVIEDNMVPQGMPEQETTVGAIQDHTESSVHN
Chain of UniProt P58557 (P58557 whole entry, looked up): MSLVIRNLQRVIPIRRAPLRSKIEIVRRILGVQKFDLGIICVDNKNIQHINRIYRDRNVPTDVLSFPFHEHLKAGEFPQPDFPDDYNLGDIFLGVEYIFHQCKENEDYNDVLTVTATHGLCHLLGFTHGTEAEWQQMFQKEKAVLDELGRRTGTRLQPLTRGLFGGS
Chain of UniProt O00258 (O00258 whole entry, looked up): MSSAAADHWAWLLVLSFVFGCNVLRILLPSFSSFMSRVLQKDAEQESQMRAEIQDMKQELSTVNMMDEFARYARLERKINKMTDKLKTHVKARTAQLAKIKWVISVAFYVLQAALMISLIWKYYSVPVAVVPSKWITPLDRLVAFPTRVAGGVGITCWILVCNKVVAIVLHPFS
Chain of UniProt Q9Y484 (Q9Y484 whole entry, looked up): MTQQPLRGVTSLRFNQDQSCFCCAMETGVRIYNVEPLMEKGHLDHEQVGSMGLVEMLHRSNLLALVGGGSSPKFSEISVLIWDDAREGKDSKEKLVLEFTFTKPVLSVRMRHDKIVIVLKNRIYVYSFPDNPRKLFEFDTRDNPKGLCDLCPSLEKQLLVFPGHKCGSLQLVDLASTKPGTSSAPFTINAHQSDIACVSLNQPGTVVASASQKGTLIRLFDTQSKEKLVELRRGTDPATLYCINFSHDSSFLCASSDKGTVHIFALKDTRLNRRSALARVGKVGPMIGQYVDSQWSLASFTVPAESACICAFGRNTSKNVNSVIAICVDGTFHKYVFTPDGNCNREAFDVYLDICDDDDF

log2 fold change, inactive:
UNKL (UniProt E9PDK2) -0.122, URGCP (UniProt Q8TCY9) 0.051, WRB (UniProt O00258) 0.049, USP22 (UniProt Q9UPT9) -0.013, ZBTB40 (UniProt Q9NUA8) -0.017, USP48 isoform 8 (UniProt Q86UV5) -0.02, USP48 (UniProt Q86UV5) 0.049, WDR36 (UniProt Q8NI36) 0.008, ZNF845 (UniProt Q96IR2) -0.123, VPS72 (UniProt Q15906) 0.052, ZNF318 (UniProt Q5VUA4) 0.004, WDR45 isoform 2 (UniProt Q9Y484) -0.016, YTHDC2 (UniProt Q9H6S0) 0.074, ZKSCAN8 (UniProt Q15776) -0.04, ZDHHC17 (UniProt Q8IUH5) -0.247, YBEY (UniProt P58557) -0.031, USP16 (UniProt Q9Y5T5) -0.016, ULK3 isoform 4 (UniProt Q6PHR2) 0.177
